Experimental data taken from the supplement of paper PMC10849652.
The full data set covers some 8,800 targets. This sample favours those with a hit. About 0.5% of all pairs of compound and target were hits.

What follows are targets tested with Cc1nc(Nc2ncc(C(=O)Nc3c(C)cccc3Cl)s2)cc(N2CCN(CCO)CC2)n1 [dasatinib] (assay: log2 fold change, soluble protein after heating vs DMSO (PISA); higher = thermal stabilisation; K562 lysate, 10 uM; active = over 0.2 and 3.5 SD of the protein, either way, in both replicates (recomputed)).
Summary of the method: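 The values are log-two fold changes in thermal stability compared with solvent controls and come from duplicates. They were obtained by TMTpro 16plex LC-MS/MS, with channel sums equalised, on the supernatant after 21,000xg for 90 min. That supernatant came from crude K562 extract at 1 mg/mL protein treated with 10 μM compound for 30 min, heated for 3 min across 48°C-58°C, pooled and brought to 0.5% NP-40 at 4°C.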

Chain of UniProt Q7L211 (Q7L211 whole entry, looked up): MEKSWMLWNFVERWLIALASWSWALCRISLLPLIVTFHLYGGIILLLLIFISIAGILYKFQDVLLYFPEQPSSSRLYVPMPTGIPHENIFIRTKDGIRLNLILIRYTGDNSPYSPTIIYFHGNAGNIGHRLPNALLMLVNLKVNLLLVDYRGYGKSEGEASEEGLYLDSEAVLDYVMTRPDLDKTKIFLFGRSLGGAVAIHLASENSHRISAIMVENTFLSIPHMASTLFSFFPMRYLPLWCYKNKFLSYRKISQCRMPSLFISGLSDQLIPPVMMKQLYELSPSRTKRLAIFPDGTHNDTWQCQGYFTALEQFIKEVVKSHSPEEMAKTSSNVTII
Chain of UniProt P42331 (P42331 whole entry, looked up): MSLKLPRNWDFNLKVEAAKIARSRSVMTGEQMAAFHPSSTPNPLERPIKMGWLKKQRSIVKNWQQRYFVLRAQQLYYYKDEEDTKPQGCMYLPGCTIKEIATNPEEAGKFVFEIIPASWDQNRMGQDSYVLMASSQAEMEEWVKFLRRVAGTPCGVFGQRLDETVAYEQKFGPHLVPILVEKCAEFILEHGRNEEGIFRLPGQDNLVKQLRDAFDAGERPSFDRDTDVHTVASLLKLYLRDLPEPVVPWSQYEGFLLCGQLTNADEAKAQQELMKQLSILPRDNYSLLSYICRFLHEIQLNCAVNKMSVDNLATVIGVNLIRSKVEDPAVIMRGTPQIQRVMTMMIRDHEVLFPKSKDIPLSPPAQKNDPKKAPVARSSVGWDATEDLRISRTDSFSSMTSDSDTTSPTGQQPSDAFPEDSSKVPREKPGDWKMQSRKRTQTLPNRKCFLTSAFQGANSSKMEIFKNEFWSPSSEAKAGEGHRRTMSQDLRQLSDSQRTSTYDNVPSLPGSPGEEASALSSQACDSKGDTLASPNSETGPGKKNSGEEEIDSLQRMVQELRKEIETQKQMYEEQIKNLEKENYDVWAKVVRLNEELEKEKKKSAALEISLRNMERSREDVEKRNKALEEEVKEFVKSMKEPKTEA
Chain of UniProt Q02252 (Q02252 whole entry, looked up): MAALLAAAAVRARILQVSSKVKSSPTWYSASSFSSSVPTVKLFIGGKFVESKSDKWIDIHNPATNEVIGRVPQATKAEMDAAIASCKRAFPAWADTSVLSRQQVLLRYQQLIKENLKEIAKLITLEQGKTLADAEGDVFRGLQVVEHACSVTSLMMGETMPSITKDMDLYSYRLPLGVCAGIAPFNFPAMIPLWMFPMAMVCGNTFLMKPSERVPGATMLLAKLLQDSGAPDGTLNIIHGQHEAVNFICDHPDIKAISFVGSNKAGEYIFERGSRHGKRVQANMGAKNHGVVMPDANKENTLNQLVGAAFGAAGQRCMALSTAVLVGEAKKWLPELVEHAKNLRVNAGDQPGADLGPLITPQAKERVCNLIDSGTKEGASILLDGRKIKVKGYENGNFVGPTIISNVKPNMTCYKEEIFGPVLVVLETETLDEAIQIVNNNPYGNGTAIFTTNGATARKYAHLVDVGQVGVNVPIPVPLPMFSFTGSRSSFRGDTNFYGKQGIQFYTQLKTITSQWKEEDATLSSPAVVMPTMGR
Chain of UniProt Q9BTT0 (Q9BTT0 whole entry, looked up): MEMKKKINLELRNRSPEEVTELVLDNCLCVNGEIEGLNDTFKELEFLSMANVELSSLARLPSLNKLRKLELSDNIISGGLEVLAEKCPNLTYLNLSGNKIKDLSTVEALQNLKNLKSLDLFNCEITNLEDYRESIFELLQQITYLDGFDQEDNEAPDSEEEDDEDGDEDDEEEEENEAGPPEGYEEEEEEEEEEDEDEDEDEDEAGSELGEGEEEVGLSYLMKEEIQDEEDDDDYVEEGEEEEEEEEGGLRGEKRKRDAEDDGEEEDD
Chain of UniProt O43182 (O43182 whole entry, looked up): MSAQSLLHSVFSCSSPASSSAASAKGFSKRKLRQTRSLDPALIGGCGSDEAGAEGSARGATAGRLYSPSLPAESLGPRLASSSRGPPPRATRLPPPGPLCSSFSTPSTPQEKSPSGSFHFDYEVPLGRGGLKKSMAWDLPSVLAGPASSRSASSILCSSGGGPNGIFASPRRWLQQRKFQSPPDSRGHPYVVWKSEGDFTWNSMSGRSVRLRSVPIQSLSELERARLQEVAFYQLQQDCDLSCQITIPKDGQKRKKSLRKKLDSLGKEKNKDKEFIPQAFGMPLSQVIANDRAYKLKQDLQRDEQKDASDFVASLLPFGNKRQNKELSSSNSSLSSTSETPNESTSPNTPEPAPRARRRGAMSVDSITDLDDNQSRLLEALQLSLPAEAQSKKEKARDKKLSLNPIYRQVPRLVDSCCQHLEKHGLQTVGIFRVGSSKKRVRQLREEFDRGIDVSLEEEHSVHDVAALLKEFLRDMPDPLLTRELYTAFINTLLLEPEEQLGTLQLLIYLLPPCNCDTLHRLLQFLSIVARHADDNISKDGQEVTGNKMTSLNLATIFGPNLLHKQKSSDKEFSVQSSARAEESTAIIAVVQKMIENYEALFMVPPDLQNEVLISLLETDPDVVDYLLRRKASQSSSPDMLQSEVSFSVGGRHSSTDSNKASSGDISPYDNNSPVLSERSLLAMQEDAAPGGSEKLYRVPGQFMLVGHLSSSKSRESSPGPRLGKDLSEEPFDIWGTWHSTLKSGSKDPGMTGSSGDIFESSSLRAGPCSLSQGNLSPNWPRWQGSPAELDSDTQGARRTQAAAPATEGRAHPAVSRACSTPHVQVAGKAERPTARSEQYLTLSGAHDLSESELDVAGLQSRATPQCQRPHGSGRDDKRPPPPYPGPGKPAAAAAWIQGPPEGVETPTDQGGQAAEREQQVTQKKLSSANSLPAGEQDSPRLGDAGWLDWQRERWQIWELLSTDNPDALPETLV
Chain of UniProt Q9NP73 (Q9NP73 whole entry, looked up): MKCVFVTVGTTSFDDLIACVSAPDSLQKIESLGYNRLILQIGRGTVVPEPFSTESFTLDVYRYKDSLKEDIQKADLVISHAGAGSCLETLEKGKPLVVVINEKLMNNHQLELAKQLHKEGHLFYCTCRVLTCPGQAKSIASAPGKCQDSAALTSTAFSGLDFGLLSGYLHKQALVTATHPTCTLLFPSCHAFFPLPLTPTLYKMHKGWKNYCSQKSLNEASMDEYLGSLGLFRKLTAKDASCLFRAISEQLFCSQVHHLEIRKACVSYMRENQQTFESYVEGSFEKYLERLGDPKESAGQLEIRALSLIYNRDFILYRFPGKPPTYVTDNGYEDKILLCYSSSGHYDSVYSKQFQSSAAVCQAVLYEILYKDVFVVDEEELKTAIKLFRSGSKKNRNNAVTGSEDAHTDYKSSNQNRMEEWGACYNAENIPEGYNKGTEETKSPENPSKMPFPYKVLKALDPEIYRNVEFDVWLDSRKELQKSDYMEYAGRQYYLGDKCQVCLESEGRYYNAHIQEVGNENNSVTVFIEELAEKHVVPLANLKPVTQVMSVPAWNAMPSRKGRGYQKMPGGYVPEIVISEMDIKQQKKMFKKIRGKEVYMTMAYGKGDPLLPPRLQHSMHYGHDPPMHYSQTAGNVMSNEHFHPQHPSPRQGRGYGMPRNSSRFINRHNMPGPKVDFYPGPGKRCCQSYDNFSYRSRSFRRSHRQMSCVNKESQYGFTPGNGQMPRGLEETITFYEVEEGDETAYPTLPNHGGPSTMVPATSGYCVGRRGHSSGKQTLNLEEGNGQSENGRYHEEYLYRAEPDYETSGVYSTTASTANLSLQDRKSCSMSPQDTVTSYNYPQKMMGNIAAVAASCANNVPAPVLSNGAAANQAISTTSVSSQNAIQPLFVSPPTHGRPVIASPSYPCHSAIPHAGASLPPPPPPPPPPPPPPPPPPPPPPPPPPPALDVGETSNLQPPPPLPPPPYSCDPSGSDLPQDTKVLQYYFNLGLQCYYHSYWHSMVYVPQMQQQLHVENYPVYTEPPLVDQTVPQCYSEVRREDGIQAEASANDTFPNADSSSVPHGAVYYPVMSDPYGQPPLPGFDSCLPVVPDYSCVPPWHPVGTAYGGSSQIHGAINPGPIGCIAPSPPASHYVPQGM
Chain of UniProt P07311 (P07311 whole entry, looked up): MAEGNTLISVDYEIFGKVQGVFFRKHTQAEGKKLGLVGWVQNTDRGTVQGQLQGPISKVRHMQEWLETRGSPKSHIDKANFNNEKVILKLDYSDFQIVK
Chain of UniProt P04083 (P04083 whole entry, looked up): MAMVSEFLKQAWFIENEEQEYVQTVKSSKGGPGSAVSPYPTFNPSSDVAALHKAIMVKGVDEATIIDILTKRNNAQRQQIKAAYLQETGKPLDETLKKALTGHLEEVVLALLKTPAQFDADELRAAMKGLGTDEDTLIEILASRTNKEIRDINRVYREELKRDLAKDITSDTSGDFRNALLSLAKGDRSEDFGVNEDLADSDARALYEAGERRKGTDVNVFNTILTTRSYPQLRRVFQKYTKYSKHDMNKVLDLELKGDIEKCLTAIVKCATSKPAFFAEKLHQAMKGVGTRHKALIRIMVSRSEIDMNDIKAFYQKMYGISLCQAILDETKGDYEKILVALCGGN
Chain of UniProt P05091 (P05091 whole entry, looked up): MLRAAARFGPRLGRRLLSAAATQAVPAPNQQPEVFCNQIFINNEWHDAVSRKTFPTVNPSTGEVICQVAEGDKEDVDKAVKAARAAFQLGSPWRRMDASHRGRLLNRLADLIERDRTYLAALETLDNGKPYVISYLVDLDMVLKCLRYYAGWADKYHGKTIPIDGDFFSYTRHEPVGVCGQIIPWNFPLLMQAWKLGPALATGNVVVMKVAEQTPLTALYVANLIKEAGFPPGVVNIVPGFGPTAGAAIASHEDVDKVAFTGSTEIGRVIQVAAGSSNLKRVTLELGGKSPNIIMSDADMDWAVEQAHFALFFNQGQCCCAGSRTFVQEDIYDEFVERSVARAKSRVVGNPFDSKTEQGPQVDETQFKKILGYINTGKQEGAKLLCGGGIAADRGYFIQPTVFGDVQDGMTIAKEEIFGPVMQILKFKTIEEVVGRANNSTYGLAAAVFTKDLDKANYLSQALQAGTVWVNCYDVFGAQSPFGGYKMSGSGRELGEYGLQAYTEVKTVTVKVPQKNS

log2 fold change, inactive:
ARHGAP25 isoform 4 (UniProt P42331) -0.039
ARAF (UniProt P10398) 0.16
ANP32A (UniProt P39687) 0.125
ALDH5A1 isoform 2 (UniProt P51649) -0.005
ANP32E (UniProt Q9BTT0) 0.015
AKAP8L (UniProt Q9ULX6) -0.062
ABHD13 (UniProt Q7L211) -0.177
ANXA11 (UniProt P50995) -0.033
ADD1 isoform 3 (UniProt P35611) 0.007
AK2 (UniProt P54819) 0.079
AKAP8 (UniProt O43823) 0.01
ARFGAP1 (UniProt Q8N6T3) -0.03
ANAPC7 (UniProt Q9UJX3) -0.004
ALDH6A1 (UniProt Q02252) -0.144
ANKRD27 (UniProt Q96NW4) -0.01
ALG13 (UniProt Q9NP73) -0.044
ASB6 (UniProt Q9NWX5) 0.01
ACAT1 (UniProt P24752) 0.015
ANKRD54 (UniProt Q6NXT1) -0.013
AKT2 (UniProt P31751) 0.003
AP5B1 (UniProt Q2VPB7) 0.065
ANXA1 (UniProt P04083) -0.009
ARHGAP21 (UniProt Q5T5U3) -0.039
ACYP1 (UniProt P07311) 0.022
AKAP11 (UniProt Q9UKA4) -0.074
ALDH2 (UniProt P05091) 0.014
ARHGAP6 (UniProt O43182) -0.102
ACSL1 (UniProt P33121) -0.132
ARMC6 (UniProt Q6NXE6) -0.055
AFF1 isoform 2 (UniProt P51825) 0.059
ANKRD30A (UniProt Q9BXX3) 0.006
AMDHD2 isoform 3 (UniProt Q9Y303) -0.043
ANXA5 (UniProt P08758) -0.009
ACTG1 (UniProt I3L4N8) 0.055
ARL15 (UniProt Q9NXU5) -0.063
